D3 antag – blocks the human D3 dopamine receptor; max response, negative = inhibition, %; 360,000 compounds, 2.5% hits; D3R cells, DiscoveRx beta-arrestin luminescence, antagonist mode; hits give low values; P35462; in the data active = max response below about -50%; inconclusive = no clear call, values can overlap the other calls
Target sequence (P35462 whole entry, looked up): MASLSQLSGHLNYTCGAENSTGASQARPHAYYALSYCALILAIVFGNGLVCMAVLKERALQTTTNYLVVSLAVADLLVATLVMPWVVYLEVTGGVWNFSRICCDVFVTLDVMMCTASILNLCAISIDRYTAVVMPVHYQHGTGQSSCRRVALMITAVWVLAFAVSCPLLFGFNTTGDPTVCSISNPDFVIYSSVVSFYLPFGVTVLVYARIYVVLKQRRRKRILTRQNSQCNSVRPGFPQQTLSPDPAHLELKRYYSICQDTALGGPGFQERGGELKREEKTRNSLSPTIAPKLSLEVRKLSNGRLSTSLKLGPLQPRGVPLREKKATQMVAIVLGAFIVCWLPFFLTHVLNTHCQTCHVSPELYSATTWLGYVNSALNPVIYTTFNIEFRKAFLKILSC
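Cells plated overnight at 1500 cells/well, then exposed to library compounds with dopamine controls for 90 minutes at 37 degrees C. DiscoveRx reagent added for 30–60 minutes at room temperature; luminescence read, quantitative HTS format.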
D3 ag – agonists of human D3 dopamine receptor; 410,000 compounds, 0.58% hits; AID 652048; max activation, %; D3R DiscoveRx beta-arrestin cells, luminescence, 90 min; in the data active = max activation above about 30%
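Agonist mode: compounds and dopamine controls were applied to plated cells for 90 min at 37 degrees C after an overnight attachment at 1500 cells/well. Luminescent read-out followed 30 - 60 minutes at room temperature with DiscoveRx detection reagent.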
a7 integrin act – activates integrin-mediated alleviation for muscular dystrophy; Potency, µM (doses to about 38.3 µM), usual class: activators; AID 624291; 350,000 compounds, 0.064% hits; alpha7betagal myoblasts, beta-gal FDG fluorescence, 48 h; active = well fitted activation curve with a large enough effect; inconclusive = small, poorly fitted or top-dose-only effect; inactive = no such curve, though single readings can be large or run the other way; also: nearly all actives have a fitted effect of over 60% in size
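alpha7betagal+/- myoblasts (passage 13, 250/well) treated 48 h at 37C with compounds at 1:260 dilution of DMSO stock. Lysed, then beta-galactosidase activity read as FDG fluorescence (ex 480/em 540) after 30 min, with pre-read for autofluorescence.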
Each line names hits and unclear results; the compound was inactive in the other large screens; ! = a repeat was not active. A selection: hits, their analogues and other compounds. The true share with any hit is near 2.9%.

O=C(NCc1ccccc1)OCCN1CCN(Cc2ccccc2)CCC1=O	D3 antag -68
COc1cccc(C(=O)c2c[nH]c(C(=O)NCCCN(C)C)c2)c1	none
C[C@H](CO)N1C[C@H](C)[C@@H](CN(C)C(=O)Nc2ccc3c(c2)OCO3)Oc2c(NC(=O)Nc3ccc(C(F)(F)F)cc3)cccc2C1=O	D3 ag 32
O=C(c1ccccc1)C1CC1c1ccccc1 (stereo unspecified)	none
O=C(C1CCN(c2ncnc3c2nc2n3CCCCC2)CC1)N1CCN(c2ccccc2F)CC1	D3 ag 62!
NC1=NC(=O)CC(C(=O)NCc2ccccc2)S1 (stereo unspecified)	none
CCOc1ccc(S(=O)(=O)NCc2cccs2)cc1	none
Cc1cc(=O)oc2cc(OCC(O)CN3CCN(c4ccc(F)cc4)CC3)ccc12 (stereo unspecified)	D3 antag inconclusive
CC1CCN(C(=O)COc2ccc(S(=O)(=O)N3CCOCC3)cc2)CC1	none
O=C(NCCCN1CCN(Cc2ccccc2)CC1)C1CCN(c2nnc(-n3cccc3)s2)CC1	none
COc1ccc2c(CN3CCCCC3)cc(=O)oc2c1	none (no result: a7 integrin act)
COc1cc(-c2cc(C(=O)Nc3cccc(S(=O)(=O)N(C)C)c3)c3ccccc3n2)cc(OC)c1OC	none
Cn1c(=O)c2[nH]c(Cc3cccc4ccccc34)nc2n(C)c1=O	D3 ag 36
COc1ccc(C(CNC(=O)c2oc3ccc(F)cc3c2C)N2CCCCC2)cc1 (stereo unspecified)	D3 antag -104
COC(=O)[C@@H]1C[C@@H]2CC[C@@H](O)C[C@@H]2N1Cc1ccc(OC)cc1	none
COc1ccc(NC(=O)/C(Cl)=C(/Cl)S(=O)Cc2ccccc2Cl)cn1 (stereo unspecified)	D3 antag -96
CCCNC(=S)NC1CC2CCC(C1)N2Cc1ccccc1 (stereo unspecified)	D3 antag -147
Cc1cccc(C)c1-n1nnnc1C(c1cc2ccccc2o1)N1CCN(C/C=C/c2ccccc2)CC1 (stereo unspecified)	D3 antag -74 (no result: a7 integrin act)
CCC(C)(C)n1nnnc1C(c1cc2cccc(C)c2[nH]c1=O)N1CCCC1 (stereo unspecified)	none
Cc1ccc(S(=O)(=O)CS(=O)(=O)c2ccc(C)cc2)cc1	none
O=C(NCCCN1CCc2ccccc2C1)C1CCN(c2nnc(-n3cccc3)s2)CC1	D3 antag -82.3
C[C@H](CO)N1C[C@H](C)[C@@H](CN(C)C(=O)Nc2ccc(C(F)(F)F)cc2)Oc2c(NC(=O)Nc3ccc4c(c3)OCO4)cccc2C1=O	none
CCOC(=O)CC(S(=O)(=O)c1ccccc1)S(=O)(=O)c1ccccc1	D3 antag -95
Cc1ccc2cccc(OC(=O)c3ccc4c(c3)OCCO4)c2n1	D3 antag -50.1
O=c1cc(N2CCc3ccccc32)[nH]c(=O)n1-c1ccccc1Cl	none
C1COCCNCCOCCOCCOCCN1	none
CCc1ccc(NC(=O)CCCN2C(=O)C3CC=CCC3C2=O)cc1 (stereo unspecified)	none
Cc1ccc(C)c(NC(=O)CN(C)C(=O)c2ccc(-n3cncn3)c([N+](=O)[O-])c2)c1	none
Cc1ccc(S(=O)(=O)Cc2ccc(C(=O)N3CCC(C(N)=O)CC3)o2)cc1	none
O=C(OCc1ccc(F)cc1)c1ccc2c(c1)-c1ccccc1C2=O	none
Cc1cccc(C)c1OCCCCN1CCCCC1	none
Nc1nc(CN2CCN(Cc3ccccc3)CC2)nc(Nc2ccc3c(c2)OCCO3)n1	D3 antag -59
CCOC(=O)N1CCN(S(=O)(=O)c2ccc3c(c2)CCN3C(=O)CC)CC1	none
COc1ccc2c(c1)CC(N1CCN(C)CC1)c1cc(OC)ccc1S2 (stereo unspecified)	D3 antag -94
CCOC(=O)C(CN1CCCC1)c1ccccc1 (stereo unspecified)	none
Cc1ccc(Nc2nc(N)nc(CN3CCN(Cc4ccc5c(c4)OCO5)CC3)n2)cc1Cl	D3 antag inconclusive
CN(C)CCOC(=O)COc1ccc(Cl)cc1	D3 ag 45! (no result: a7 integrin act)
Cc1ccccc1N1C(=O)Cc2ccccc2C1=O	none
CCCC1CCc2c(sc(NC(=O)c3cccs3)c2C(N)=O)C1 (stereo unspecified)	D3 antag -94
CC1Cc2cc(S(=O)(=O)N3CCN(c4ccc(Cl)cc4)CC3)ccc2N1C(=O)C1CC1 (stereo unspecified)	none
COc1ccc2oc(C(=O)N3CCN(C(c4ccccc4)c4ccccc4)CC3)c(C)c2c1	none
O=C(NCCN1CCCCC1)Nc1cccc(Cl)c1Cl	D3 antag inconclusive
CCn1c(C(=O)NCc2ccc(OC(C)C)cc2)cc2oc3ccccc3c21	none (no result: D3 antag, a7 integrin act)
CC(CN1CCN(C)CC1)OC(=O)c1ccc(Cl)cc1 (stereo unspecified)	none
O=C(NCc1cccc(C(F)(F)F)c1)c1ccc2sc([C@@H]3O[C@H](CO)[C@H](O)[C@H](O)[C@H]3O)nc2c1	D3 antag inconclusive (no result: a7 integrin act)
CC(C)n1nnnc1C1c2ccccc2C(=O)N1CCCN1CCOCC1 (stereo unspecified)	none (no result: a7 integrin act)
CCN1CCN(C(=O)C2c3cc(OC)c(OC)cc3C(=O)N3CCc4ccccc4C23)CC1 (stereo unspecified)	none
COC1=C(N)C(=O)c2nc(C)ccc2C1=O	none
COc1ccc(C2=NN(C(=O)CCC(=O)O)C(c3ccc(OC)c(OC)c3)C2)cc1 (stereo unspecified)	D3 antag -50
COc1ccccc1N(CC(=O)N1CCN(c2ccc(F)cc2)CC1)S(=O)(=O)c1ccc(C)cc1	none
COc1cc2c(cc1OC)[C@@H](c1ccccc1)CN(C)CC2	none (no result: D3 antag, a7 integrin act)
Cc1ccc(NC(=O)N(CCCN2CCOCC2)Cc2cccs2)cc1C	D3 antag -68
COc1ccc(C(=O)NC(=S)NNC(=O)c2ccccc2C)cc1	a7 integrin act inconclusive
CCCCNC(=O)Nc1ccnn1C1CCCCC1	D3 antag -76
CCS(=O)(=O)CCSc1nc(C)cc(C)c1C#N	none
COc1ccc(-c2csc(Nc3cccc(C)n3)n2)cc1C	D3 ag 41
COC(=O)C1CCCN1C(=O)C1CCCN1C(=O)CNC(=O)OCc1ccccc1 (stereo unspecified)	D3 antag -54
O=C(NCc1ccco1)/C(=C/c1ccc(C(F)(F)F)cc1)c1nc2ccccc2[nH]1	none
O=C(/C=C/c1ccc(Cl)cc1)N1CCN(CCN2C(=O)c3cccc4cccc(c34)C2=O)CC1	none
CCOc1ccccc1C(=O)NCC(=O)N(C)Cc1ccccc1C	none
Nc1cc2c(cc1C(=O)c1ccccc1)OCCO2	D3 antag -60
Cc1cccc(N(CC(=O)NC(C)(C)C)C(=O)CCC(=O)Nc2nccs2)c1	none
CCCNc1nc2c(c(=O)[nH]c(=O)n2C)n1CCCc1ccccc1	none
COC(=O)[C@@]12CCCN1[C@H](c1ccc(-c3ccccc3)cc1)[C@@H]1C(=O)N(C)C(=O)[C@@H]12	D3 antag inconclusive
CCCNC(=O)Nc1nc(CC(=O)OCC)cs1	none
CCN(c1ccccc1)S(=O)(=O)c1ccc(OC)c(NC(=O)c2cc(F)c(F)c(F)c2F)c1	none
CCNc1nc(SCC(N)=O)nc2sc3c(c12)CCN(C)C3	none
Cc1cc(C)c(CN2CCC(n3nccc3NC(=O)c3ccccc3Cl)CC2)cc1C	D3 antag -52
COc1ccc(NS(=O)(=O)c2cc(C)ccc2OC)cc1OC	D3 antag -58
